Results: PubChem BioAssay AID1159580 (chemical genetic matrix, 2015)
Where “and” joins values, the source holds several entries; their conditions need not be identical. Equal entries are not always repeated. Out of some 5,500 compounds screened, about 2,000 (36%) were called active. Inconclusive results (about 18%) are left out. Rule as the data show it: active = normalized growth mostly below about 0.91 (no sharp cut-off); inconclusive = no clear call, values can overlap the other calls; inactive = mostly above about 0.92. The list shows a part of the results.

Test: chemical genetic growth profiling, strain panel (AID 1159580);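 also: tested at 20 µM; growth read once vehicle control cultures reached saturation at 30 °C; 1 = growth at the plate median or of vehicle wells; lower values mean less growth of the strain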
Conditions: S. cerevisiae deletion strains, growth OD

Measured: normalized growth

CCC(=O)OC1[C@@H]2CC3=C4CC(=O)O[C@@H](c5ccoc5)[C@]4(C)CCC3[C@@](C)(C2=O)[C@@H](CC(=O)OC)C1(C)C (stereo partly specified)
inactive: locus YAL021C, strain ccr4, hits give low values 1.03 | locus YAL026C, strain drs2, hits give low values 0.973 | locus YAL030W, strain snc1, hits give low values 0.998 | locus YBL061C, strain skt5, hits give low values 0.992 | locus YBR009C, strain hhf1, hits give low values 0.992 | locus YBR021W, strain FUR4, hits give low values 1.01 | locus YBR023C, strain chs3, hits give low values 0.995 | locus YBR171W, strain sec66, hits give low values 0.983 | locus YBR229C, strain ROT2, hits give low values 1 | locus YBR231C, strain swc5, hits give low values 0.989 | locus YBR279W, strain paf1, hits give low values 0.999 | locus YCL011C, strain gbp2, hits give low values 1.01 | locus YCL016C, strain dcc1, hits give low values 1.01 | locus YCL029C, strain bik1, hits give low values 1.02 | locus YCL061C, strain MRC1, hits give low values 0.998 | locus YCL069W, strain vba3, hits give low values 0.995 | locus YCR088W, strain abp1, hits give low values 0.996 | locus YDL005C, strain med2, hits give low values 0.978 | locus YDL035C, strain GPR1, hits give low values 1 | locus YDL040C, strain nat1, hits give low values 0.976 | locus YDL074C, strain BRE1, hits give low values 1.01 | locus YDL101C, strain DUN1, hits give low values 1 | locus YDL185W, strain tfp1, hits give low values 1.02 | locus YDL192W, strain arf1, hits give low values 1.01 | locus YDR001C, strain nth1, hits give low values 0.992 | locus YDR069C, strain doa4, hits give low values 0.982 | locus YDR101C, strain arx1, hits give low values 1.02 | locus YDR137W, strain rgp1, hits give low values 0.901 | locus YDR159W, strain sac3, hits give low values 0.991 | locus YDR162C, strain NBP2, hits give low values 0.999 | locus YDR195W, strain ref2 0.984 | locus YDR297W, strain sur2, hits give low values 0.994 | locus YDR318W, strain mcm21, hits give low values 1.01 | locus YDR334W, strain swr1, hits give low values 0.982 | locus YDR335W, strain msn5, hits give low values 0.996 | locus YDR388W, hits give low values 1.01 | locus YDR392W, strain spt3, hits give low values 0.837 | locus YDR502C, strain sam2, hits give low values 1.02 | locus YEL003W, strain gim4, hits give low values 0.989 | locus YEL037C, strain rad23, hits give low values 0.984 | locus YEL061C, strain CIN8 (second series), hits give low values 0.986 | locus YEL061C, strain CIN8, hits give low values 0.992 | locus YER015W, strain faa2, hits give low values 1 | locus YER016W, strain bim1, hits give low values 0.991 | locus YER110C, hits give low values 1.02 | locus YER111C, strain swi4, hits give low values 0.977 | locus YER155C, strain BEM2 (second series), hits give low values 1 | locus YER155C, strain BEM2, hits give low values 0.998 | locus YER167W, strain BCK2, hits give low values 0.994 | locus YFR010W, strain ubp6, hits give low values 0.984 | locus YGL078C, strain dbp3, hits give low values 1 | locus YGL086W, strain mad1, hits give low values 1 | locus YGL167C, strain pmr1, hits give low values 0.989 | locus YGL173C, strain kem1, hits give low values 0.979 | locus YGL227W, strain vid30, hits give low values 0.988 | locus YGL240W, strain doc1, hits give low values 0.99 | locus YGL248W, strain PDE1, hits give low values 1 | locus YGL253W, strain hxk2, hits give low values 0.954 | locus YGR135W, strain pre9, hits give low values 1.02 | locus YGR252W, strain gcn5, hits give low values 1.05 | locus YHR013C, strain ard1, hits give low values 0.966 | locus YHR027C, strain rpn1, hits give low values 0.988 | locus YHR030C, strain SLT2, hits give low values 1 and 0.969 | locus YHR079C, strain IRE1 (second series), hits give low values 1.01 | locus YHR079C, strain IRE1, hits give low values 0.987 | locus YHR094C, strain hxt1, hits give low values 1.01 | locus YHR129C, strain ARP1, hits give low values 1 | locus YHR142W, strain chs7, hits give low values 1.01 | locus YHR200W, strain rpn10, hits give low values 1.02 | locus YIL066C, strain RNR3, hits give low values 0.999 | locus YIL073C, strain SPO22, hits give low values 1.05 | locus YIL125W, strain kgd1, hits give low values 1.01 | locus YIR030C, strain dcg1, hits give low values 1.01 | locus YJL092W, strain hpr5, hits give low values 0.995 | locus YJL095W, strain BCK1 (second series), hits give low values 0.995 | locus YJL095W, strain BCK1, hits give low values 0.992 and 0.999 | locus YJL115W, strain asf1, hits give low values 0.989 | locus YJL129C, strain trk1, hits give low values 0.974 | locus YJL134W, strain LCB3, hits give low values 0.998 | locus YJL154C, strain vps35, hits give low values 0.996 | locus YJL164C, strain tpk1, hits give low values 1.01 | locus YJL166W, strain qcr8, hits give low values 1 | locus YJL168C, strain set2, hits give low values 1 | locus YJL187C, strain SWE1 (second series), hits give low values 1.01 | locus YJL187C, strain SWE1, hits give low values 0.998 | locus YJR043C, strain POL32, hits give low values 1.02
